# Laboratory results taken from publication PMC5540273 (PLoS ONE, 2017).
# Where two headings read alike, the source gives them in different places.
# Tests used:
# FGFR1 = details: concentration: 1 μM,replicates: in singlicate; n = 1
# FGFR2 = details: concentration: 1 μM,replicates: in singlicate; n = 1
# FGFR3 = details: concentration: 1 μM,replicates: in singlicate; n = 1
# FGFR4 = details: concentration: 1 μM,replicates: in singlicate; n = 1
# FGR = details: concentration: 1 μM,replicates: in singlicate; n = 1
# FLT1 = details: concentration: 1 μM,replicates: in singlicate; n = 1
# FLT3-autoinhibited = details: concentration: 1 μM,replicates: in singlicate; n = 1
# FLT3 = details: concentration: 1 μM,replicates: in singlicate; n = 1
# FLT4 = details: concentration: 1 μM,replicates: in singlicate; n = 1
# FRK = details: concentration: 1 μM,replicates: in singlicate; n = 1
# FYN = details: concentration: 1 μM,replicates: in singlicate; n = 1
# GAK = details: concentration: 1 μM,replicates: in singlicate; n = 1
# GCN2(Kin.Dom.2,S808G) = test system: T1, GCN2(Kin.Dom.2,S808G); details: concentration: 1 μM,replicates: in singlicate; n = 1
# T1 construct: gene EIF2AK4
# GRK1 = details: concentration: 1 μM,replicates: in singlicate; n = 1
# GRK2 = test system: T2, GRK2; details: concentration: 1 μM,replicates: in singlicate; n = 1
# T2 construct: gene ADRBK1
# GRK3 = test system: T3, GRK3; details: concentration: 1 μM,replicates: in singlicate; n = 1
# T3 construct: gene ADRBK2
# GRK4 = details: concentration: 1 μM,replicates: in singlicate; n = 1
# GRK7 = details: concentration: 1 μM,replicates: in singlicate; n = 1
# GSK3A = details: concentration: 1 μM,replicates: in singlicate; n = 1
# GSK3B = details: n = 1
# [1] = concentration: 1 μM,replicates: in singlicate
# 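Further: KINOMEscan kinase panel screen.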
smiles,measurement,setting,value
CC(C(=O)NC1CCN(c2ccnc(Nc3ccc(F)cc3)n2)C1)c1ccc(Cl)cc1 (stereo not shown) [GSK1379713],%Inh,FGFR1,0%
same,%Inh,FGFR2,11%
same,%Inh,FGFR3,9%
same,%Inh,FGFR4,0%
same,%Inh,FGR,0%
same,%Inh,FLT1,33%
same,%Inh,FLT3-autoinhibited,0%
same,%Inh,FLT3,8%
same,%Inh,FLT4,0%
same,%Inh,FRK,0%
same,%Inh,FYN,14%
same,%Inh,GAK,0%
same,%Inh,"GCN2(Kin.Dom.2,S808G)",0%
same,%Inh,GRK1,0%
same,%Inh,GRK2,0%
same,%Inh,GRK3,0%
same,%Inh,GRK4,12%
same,%Inh,GRK7,0%
same,%Inh,GSK3A,0%
same,%Inh,GSK3B; [1],0%
COC(=O)Nc1nc2cc(Oc3ccc(NC(=O)Nc4cc(C(F)(F)F)ccc4Cl)cc3)ccc2[nH]1.Cl [GW697465],%Inh,FGFR1,4%
same,%Inh,FGFR2,34%
same,%Inh,FGFR3,95.8%
same,%Inh,FGFR4,1%
same,%Inh,FGR,13%
same,%Inh,FLT1,98.8%
same,%Inh,FLT3-autoinhibited,0%
same,%Inh,FLT3,99.1%
same,%Inh,FLT4,99.4%
same,%Inh,FRK,91.8%
same,%Inh,FYN,9%
same,%Inh,GAK,0%
same,%Inh,"GCN2(Kin.Dom.2,S808G)",8%
same,%Inh,GRK1,0%
same,%Inh,GRK2,0%
same,%Inh,GRK3,65%
same,%Inh,GRK4,0%
same,%Inh,GRK7,0%
same,%Inh,GSK3A,12%
same,%Inh,GSK3B; [1],0%
Cn1ccc2ncnc(Oc3ccc(NC(=O)Nc4cccc(C(F)(F)F)c4)c(F)c3)c21,%Inh,FGFR1,0%
same,%Inh,FGFR2,14%
same,%Inh,FGFR3,5%
same,%Inh,FGFR4,3%
same,%Inh,FGR,3%
same,%Inh,FLT1,98.9%
same,%Inh,FLT3-autoinhibited,38%
same,%Inh,FLT3,98%
same,%Inh,FLT4,99.9%
same,%Inh,FRK,85%
same,%Inh,FYN,10%
same,%Inh,GAK,12%
same,%Inh,"GCN2(Kin.Dom.2,S808G)",26%
same,%Inh,GRK1,15%
same,%Inh,GRK2,0%
same,%Inh,GRK3,0%
same,%Inh,GRK4,24%
same,%Inh,GRK7,0%
same,%Inh,GSK3A,2%
same,%Inh,GSK3B; [1],7%
CS(=O)c1ccc(-c2coc3ccc(-c4n[nH]c(=O)o4)cc23)cc1 (stereo not shown),%Inh,FGFR1,5%
same,%Inh,FGFR2,8%
same,%Inh,FGFR3,3%
same,%Inh,FGFR4,0%
same,%Inh,FGR,0%
same,%Inh,FLT1,19%
same,%Inh,FLT3-autoinhibited,0%
same,%Inh,FLT3,16%
same,%Inh,FLT4,3%
same,%Inh,FRK,0%
same,%Inh,FYN,0%
same,%Inh,GAK,0%
same,%Inh,"GCN2(Kin.Dom.2,S808G)",21%
same,%Inh,GRK1,6%
same,%Inh,GRK2,0%
same,%Inh,GRK3,30%
same,%Inh,GRK4,19%
same,%Inh,GRK7,15%
same,%Inh,GSK3A,93.3%
same,%Inh,GSK3B; [1],15%
Cn1cc(-c2cccc3c(N)c(C(N)=O)nnc23)cn1,%Inh,FGFR1,25%
same,%Inh,FGFR2,2%
same,%Inh,FGFR3,12%
same,%Inh,FGFR4,9%
same,%Inh,FGR,9%
same,%Inh,FLT1,0%
same,%Inh,FLT3-autoinhibited,30%
same,%Inh,FLT3,27%
same,%Inh,FLT4,15%
same,%Inh,FRK,2%
same,%Inh,FYN,1%
same,%Inh,GAK,36%
same,%Inh,"GCN2(Kin.Dom.2,S808G)",16%
same,%Inh,GRK1,23%
same,%Inh,GRK2,7%
same,%Inh,GRK3,0%
same,%Inh,GRK4,40%
same,%Inh,GRK7,36%
same,%Inh,GSK3A,7%
same,%Inh,GSK3B; [1],20%
C[C@@H](Oc1cc(-n2cnc3cc(-c4ccncc4)ccc32)sc1C(N)=O)c1ccccc1Cl [GSK479719],%Inh,FGFR1,46%
same,%Inh,FGFR2,57%
same,%Inh,FGFR3,71%
same,%Inh,FGFR4,34%
same,%Inh,FGR,40%
same,%Inh,FLT1,54%
same,%Inh,FLT3-autoinhibited,24%
same,%Inh,FLT3,97.3%
same,%Inh,FLT4,97.1%
same,%Inh,FRK,15%
same,%Inh,FYN,29%
same,%Inh,GAK,59%
same,%Inh,"GCN2(Kin.Dom.2,S808G)",69%
same,%Inh,GRK1,100%
same,%Inh,GRK2,0%
same,%Inh,GRK3,62%
same,%Inh,GRK4,62%
same,%Inh,GRK7,0%
same,%Inh,GSK3A,13%
same,%Inh,GSK3B; [1],24%
CCCC(=O)Nc1n[nH]c2ncccc12 [SB-601436],%Inh,FGFR1,0%
same,%Inh,FGFR2,0%
same,%Inh,FGFR3,0%
same,%Inh,FGFR4,0%
same,%Inh,FGR,30%
same,%Inh,FLT1,0%
same,%Inh,FLT3-autoinhibited,0%
same,%Inh,FLT3,13%
same,%Inh,FLT4,0%
same,%Inh,FRK,0%
same,%Inh,FYN,0%
same,%Inh,GAK,0%
same,%Inh,"GCN2(Kin.Dom.2,S808G)",0%
same,%Inh,GRK1,13%
same,%Inh,GRK2,0%
same,%Inh,GRK3,0%
same,%Inh,GRK4,0%
same,%Inh,GRK7,11%
same,%Inh,GSK3A,38%
same,%Inh,GSK3B; 1 µM,9%
COc1cc2c(Nc3ccc(NC(=O)c4ccccc4)cc3)ncnc2cc1OCCCN1CCOCC1 [GSK301329],%Inh,FGFR1,0%
same,%Inh,FGFR2,0%
same,%Inh,FGFR3,6%
same,%Inh,FGFR4,0%
same,%Inh,FGR,35%
same,%Inh,FLT1,26%
same,%Inh,FLT3-autoinhibited,0%
same,%Inh,FLT3,35%
same,%Inh,FLT4,5%
same,%Inh,FRK,7%
same,%Inh,FYN,49%
same,%Inh,GAK,0%
same,%Inh,"GCN2(Kin.Dom.2,S808G)",4%
same,%Inh,GRK1,10%
same,%Inh,GRK2,0%
same,%Inh,GRK3,0%
same,%Inh,GRK4,12%
same,%Inh,GRK7,0%
same,%Inh,GSK3A,0%
same,%Inh,GSK3B; [1],11%
